Screening data deposited in PubChem by several laboratories.
Cl transport mod – KCC2 (human) Cl- transport modulation; Q9H2X9; KCC2 cells, thallium flux FluoZin-2 fluorescence; B-score of Tl+ flux slope (higher = more flux/activation; lower = inhibition) at 10 µM; 2.2% of 190,000 active;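 active means thallium flux slope and its plate-corrected score both differing from the plate sample mean at a set confidence after two filtering rounds, in either direction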;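 further: slope of fluorescence scaled to starting intensity during 10 to 20 s after thallium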
Target sequence (Q9H2X9 whole entry, looked up): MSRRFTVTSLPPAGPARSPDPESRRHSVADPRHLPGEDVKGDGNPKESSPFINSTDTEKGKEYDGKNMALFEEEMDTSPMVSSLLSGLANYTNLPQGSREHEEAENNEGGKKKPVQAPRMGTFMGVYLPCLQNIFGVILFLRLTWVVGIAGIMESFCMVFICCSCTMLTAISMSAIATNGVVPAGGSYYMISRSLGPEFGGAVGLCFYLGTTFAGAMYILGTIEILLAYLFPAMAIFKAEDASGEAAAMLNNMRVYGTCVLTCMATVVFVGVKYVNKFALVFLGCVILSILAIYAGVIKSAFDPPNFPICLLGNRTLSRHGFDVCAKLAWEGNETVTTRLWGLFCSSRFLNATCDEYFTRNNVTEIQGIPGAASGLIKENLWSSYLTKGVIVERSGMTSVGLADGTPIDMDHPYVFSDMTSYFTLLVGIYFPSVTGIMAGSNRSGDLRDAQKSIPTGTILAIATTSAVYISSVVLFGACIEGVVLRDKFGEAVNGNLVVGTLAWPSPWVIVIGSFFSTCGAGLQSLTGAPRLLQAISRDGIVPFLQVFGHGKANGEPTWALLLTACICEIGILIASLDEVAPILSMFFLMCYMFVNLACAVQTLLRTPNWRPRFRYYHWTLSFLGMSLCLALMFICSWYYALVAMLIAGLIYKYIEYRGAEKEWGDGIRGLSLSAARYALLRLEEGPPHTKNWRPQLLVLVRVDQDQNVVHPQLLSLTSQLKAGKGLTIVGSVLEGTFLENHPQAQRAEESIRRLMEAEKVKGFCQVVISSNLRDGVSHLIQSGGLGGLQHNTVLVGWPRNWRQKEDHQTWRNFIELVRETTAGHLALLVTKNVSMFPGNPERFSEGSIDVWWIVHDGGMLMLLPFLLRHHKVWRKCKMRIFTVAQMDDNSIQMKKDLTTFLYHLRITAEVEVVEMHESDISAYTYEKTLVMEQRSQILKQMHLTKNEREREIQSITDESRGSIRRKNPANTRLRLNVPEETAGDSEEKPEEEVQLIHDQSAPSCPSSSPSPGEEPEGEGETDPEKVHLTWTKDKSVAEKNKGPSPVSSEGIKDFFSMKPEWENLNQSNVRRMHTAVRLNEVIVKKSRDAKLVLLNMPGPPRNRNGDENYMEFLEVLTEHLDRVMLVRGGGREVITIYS
PGE2 EP2 inh – EP2 receptor (human) inhibition; P43116; C6 glioma cells expressing human EP2, cAMP TR-FRET; cells stimulated with saturating PGE2; inhibition, % at 25 µM; 0.52% of 260,000 active; AID 1422;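 active means percent inhibition above 40 after rounding to a whole number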;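 further: rat C6 glioma host cells with rolipram phosphodiesterase inhibitor present; the protocol text gives 20 µM as final concentration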
EP2 modulator – EP2 receptor (human) modulation | EP2-expressing cells, cAMP HTRF FRET, PGE2 co-stimulation | induction, % at 25 µM | AID 940 | 0.83% of 260,000 active;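 active means compounds whose cAMP rise, as percent of the full-agonist control response, exceeds 60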;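 further: rat C6 glioma line stably carrying human EP2 under a CMV promoter; the protocol text gives 20 µM as final concentration; 100% = response of wells given 1 µM PGE2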
S1P3 antag – S1P3 (human) receptor antagonism | Q99500 | CHO S1P3 NFAT-BLA reporter, FRET fluorescence, antagonist mode | inhibition, % at 4.98 µM | 0.27% of 170,000 active | AID 485;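 active means inhibition above the plate cutoff, the mean inhibition of test wells on that plate plus 3 SD, cut at about 28% in these data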;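 further: cells challenged with S1P at its EC80 of 0.8 µM; blue over green emission ratio from cleaved BLA substrate after 4 h stimulation; 0% = S1P-stimulated wells and 100% = unstimulated DMSO-only wells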
KCC2 sec1 – confirmation of human KCC2 transport modulators | normalised thallium flux (F/F0 slope) at 10 µM | shares compounds with Cl transport mod | 15% of 3,700 active | HEK293-KCC2, thallium flux, FluoZin2 fluorescence; active compounds read high;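 active means thallium flux slope above the same plate's solvent-only control mean plus 3 SD; inconclusive means the two replicate wells disagree; inactive means no significant difference from solvent-only control wells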
KCC2 bumet counter – thallium flux persisting under bumetanide in KCC2 cells, counter-screen secondary assay; shares compounds with Cl transport mod; HEK293-KCC2 + bumetanide/ouabain, thallium flux FluoZin2; active compounds read high; normalized thallium flux at 10 µM; 49% of 3,700 active;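 active means thallium entry rate above the same plate's blocked-transporter control wells by more than 3 SD; inconclusive means the two repeat wells disagree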;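 further: raw slope of fluorescence over initial fluorescence between 10 and 20 s after thallium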
KCC2 secondary2 – KCC2 (human) modulation, second secondary assay; shares compounds with Cl transport mod; HEK293-KCC2, thallium flux FluoZin2 fluorescence; actives lie on both sides; F/F0 rise rate, 10–20 s post-thallium; normalized thallium flux at 10 µM; 23% of 3,700 active;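 active means thallium flux slope more than 3 SD above or below the plate's solvent-only control mean, mostly below; inconclusive means the two repeat wells disagreed; inactive means no significant shift from solvent-only controls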;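 further: raw slope with 0.1% DMSO as baseline and bumetanide as block control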
HEK293 Tl flux – counter-screen for KCC2 modulators: effect in parental HEK293 cells | 46% of 3,700 active | thallium flux rate (normalised fluorescence) at 10 µM | thallium flux FluoZin2, ouabain; baseline-ratio fluorescence slope, 10–20 s after thallium | AID 1716 | shares compounds with Cl transport mod;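 active means thallium flux rate significantly above the same plate's solvent-only control wells, beyond their mean plus 3 SD; inconclusive means the two replicate wells gave conflicting results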
KCC2 retest ouab – KCC2 (human) modulation, ouabain retest; AID 1717; raw Tl+ flux slope (below DMSO = inhibition, above = activation) at 10 µM; shares compounds with Cl transport mod; 48% of 3,700 active; HEK293-KCC2, thallium flux FluoZin2 fluorescence; bidirectional: low = inhibitor, high = activator;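 active means thallium flux slope beyond 3 SD from same-plate DMSO control mean in most replicates, usually higher, sometimes lower; inconclusive means repeat tests gave conflicting results; inactive means no significant difference from controls in most replicates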;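 further: slope of initial-normalized fluorescence between seconds 10 and 20 after thallium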
HEK counter2 – parental HEK flux effect, counter-screen 2; shares compounds with Cl transport mod; AID 1718; 33% of 3,700 active; thallium flux slope at 10 µM; HEK293 parental, thallium flux FluoZin-2 fluorescence slope;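 active means thallium flux slope above the same plate's solvent-control mean plus 3 SD in both duplicate wells; inconclusive means duplicate wells that disagreed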;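 further: run without ouabain in cells lacking the KCC2 cotransporter; slope of fluorescence scaled to its starting value between 10 and 20 s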
Active calls of the source: *. A selection: hits, their analogues and other compounds. The true share with any hit is near 3.1%.

What do the screens show for `COC(=O)c1ccc2c(=O)n(-c3ccc(OC)cc3)c(=S)[nH]c2c1`?
Cl transport mod: 8.17*; PGE2 EP2 inh: 1.6; EP2 modulator: 8.6; S1P3 antag: -12.8; KCC2 sec1: 0.0104; KCC2 bumet counter: 0.0195*; KCC2 secondary2: 0.0305; HEK293 Tl flux: 0.0119*; KCC2 retest ouab: inconclusive; HEK counter2: 0.00983

How did O=[N+]([O-])c1c(Nc2ccccc2)ccc2nonc12 do in these assays?
PGE2 EP2 inh: 2.1; EP2 modulator: 1.8

How did Cc1ccc(/C=N/n2c(-c3ccco3)n[nH]c2=S)cc1 do in these assays?
Cl transport mod: 15.4*; PGE2 EP2 inh: 3.8; EP2 modulator: -1.8; S1P3 antag: -17.7; KCC2 sec1: 0.00696; KCC2 bumet counter: 0.0279*; KCC2 secondary2: 0.0327; HEK293 Tl flux: 0.0187*; KCC2 retest ouab: 0.0312*; HEK counter2: 0.0171*

How did O=C(N/N=C\c1cn(-c2ccccc2)nc1-c1ccccc1)c1ccc(Br)o1 do in these assays?
Cl transport mod: 3.91*; EP2 modulator: 21.6; KCC2 sec1: 0.00955; KCC2 bumet counter: 0.0124*; KCC2 secondary2: 0.0349; HEK293 Tl flux: 0.0132*; KCC2 retest ouab: 0.0216; HEK counter2: inconclusive

How did Cc1sc2nc(SCC(=O)OC(C)C)n(C)c(=O)c2c1C do in these assays?
PGE2 EP2 inh: 12.4; EP2 modulator: -7.3; KCC2 sec1: 0.00768; KCC2 bumet counter: 0.0143*; KCC2 secondary2: 0.0352; HEK293 Tl flux: 0.0151*; KCC2 retest ouab: 0.0258*; HEK counter2: 0.018*

How did CCn1c(COc2ccccc2C)nnc1SCC(=O)N1CCCCC1C (configuration not stated) do in these assays?
PGE2 EP2 inh: 4.2; EP2 modulator: -85.3

Results for O=C(Nc1ccccc1)c1ccc(Br)o1 ?
Cl transport mod: 0.0945; PGE2 EP2 inh: 19.2; EP2 modulator: -14.1; S1P3 antag: 3.3

What do the screens show for `CCn1c(SCC#N)nc2c(c1=O)C1(CCCC1)Cc1ccccc1-2`?
Cl transport mod: 16.8*; PGE2 EP2 inh: 7.0; EP2 modulator: 38.8; S1P3 antag: -1.8; KCC2 sec1: 0.0148*; KCC2 bumet counter: 0.0576*; KCC2 secondary2: 0.0368; HEK293 Tl flux: inconclusive; KCC2 retest ouab: 0.0395*; HEK counter2: inconclusive

Results for C[N@@+]1(CCC(=O)c2ccccc2)CC[C@H]2CC[C@H](C2)C1 ?
PGE2 EP2 inh: 14.8; EP2 modulator: -5.6

How did N#CC(C#N)=C(Nc1ccc(F)cc1)SCc1cccc(Br)c1 do in these assays?
Cl transport mod: -3.69*; PGE2 EP2 inh: 15.5; EP2 modulator: -36.4; S1P3 antag: -8.8; KCC2 sec1: 0.00654; KCC2 bumet counter: inconclusive; KCC2 secondary2: inconclusive; HEK293 Tl flux: 0.00963*; KCC2 retest ouab: 0.0146*; HEK counter2: 0.0106

What do the screens show for `COc1ccc2c(c1)c(CN1CCN(CCOc3ccccc3)CC1)cn2CC(N)=O`?
PGE2 EP2 inh: 3.3; EP2 modulator: -13.1

What do the screens show for `S=c1[nH]nc(-c2ccc3ccccc3n2)n1-c1ccccc1Cl`?
Cl transport mod: 5.98*; PGE2 EP2 inh: 8.3; EP2 modulator: -6.9; S1P3 antag: -1.1; KCC2 sec1: 0.011; KCC2 bumet counter: 0.0265*; KCC2 secondary2: 0.0328; HEK293 Tl flux: 0.0125*; KCC2 retest ouab: 0.0252; HEK counter2: 0.0105

Results for CCc1nnc(NC(=O)CSc2nnc(CNc3ccc(Cl)cc3)o2)s1 ?
PGE2 EP2 inh: 6.6; EP2 modulator: -16.8; S1P3 antag: 9.3

Results for S=c1[nH]nc(-c2ccco2)n1/N=C/c1ccc(Cl)c(Cl)c1 ?
Cl transport mod: 3.9; PGE2 EP2 inh: 10.8; EP2 modulator: 35.6; S1P3 antag: 4.7

How did O=C(NC[C@@H]1CCCN(C(=O)c2cccnc2)C1)c1cccs1 do in these assays?
EP2 modulator: -11.1

How did CCOc1cccc(C(=O)Nc2ccc(N3CCN(C(=O)CC)CC3)cc2)c1 do in these assays?
PGE2 EP2 inh: 16.2; EP2 modulator: 9.0

How did O=C(Cc1ccsc1)N1CCC(c2nc3sc4c(c3c(=O)[nH]2)CCCC4)CC1 do in these assays?
EP2 modulator: -40.6

How did O=S1(=O)N=C(N2CCN(Cc3ccccc3)CC2)c2ccccc21 do in these assays?
Cl transport mod: -5.95*; PGE2 EP2 inh: 9.3; EP2 modulator: -28.9; S1P3 antag: 6.5; KCC2 sec1: 0.00655; KCC2 bumet counter: 0.00439; KCC2 secondary2: 0.0242*; HEK293 Tl flux: 0.008; KCC2 retest ouab: inconclusive; HEK counter2: 0.0106

How did O=C(c1cccnc1)C1CCN(C(=O)Cc2ccccc2Cl)CC1 do in these assays?
EP2 modulator: -27.2

How did C=CCC(=O)N1CCCC(CNC(=O)c2ccc(-c3ccccc3)cc2)C1 (configuration not stated) do in these assays?
Cl transport mod: -5.52*; PGE2 EP2 inh: 25.6; EP2 modulator: -79.2; S1P3 antag: 10.9; KCC2 sec1: 0.00807; KCC2 bumet counter: 0.00634; KCC2 secondary2: 0.0306; HEK293 Tl flux: 0.0076; KCC2 retest ouab: 0.0144*; HEK counter2: 0.0111

What do the screens show for `COc1ccc(N(CC(=O)NCC2CCCO2)S(C)(=O)=O)cc1OC` (configuration not stated)?
PGE2 EP2 inh: 8.9; EP2 modulator: 16.8

What do the screens show for `CCC(=Nc1ccc(Cc2ccncc2)cc1)c1c(O)n(C)c(=O)n(C)c1=O`?
Cl transport mod: -3.25*; PGE2 EP2 inh: 21.4; EP2 modulator: 0.1; S1P3 antag: -10.3; KCC2 sec1: 0.00784; KCC2 bumet counter: inconclusive; KCC2 secondary2: 0.0239*; HEK293 Tl flux: 0.00788; KCC2 retest ouab: inconclusive; HEK counter2: 0.0116

What do the screens show for `O=C(NC(=S)NCc1cccnc1)c1cc2ccccc2o1`?
Cl transport mod: 41.5*; PGE2 EP2 inh: 6.3; EP2 modulator: -32.2; S1P3 antag: 1.4; KCC2 sec1: 0.0302*; KCC2 bumet counter: 0.0881*; KCC2 secondary2: 0.0493*; HEK293 Tl flux: 0.0488*; KCC2 retest ouab: 0.0534*; HEK counter2: 0.0481*
